KB-3-1 cytotox: qHTS assay for MDR1-selective chemotherapeutics: Primary screen using the parental adenocarcinoma cell KB-3-1; KB-3-1 viability, CellTiter-Glo ATP luminescence, 72 h; Potency, µM (series often up to 46.1 µM), usual class: cytotoxic; 400,000 compounds, 1.4% hits; AID 1347075, 2019; note: % is set by controls: 0 for no effect and ±100 for the full control effect; nearly all actives have a fitted effect of over 60% in size
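Cytotoxicity in the drug-sensitive parental line KB-3-1 was scored as loss of CellTiter-Glo luminescence following 72 h incubation with compound. Values come from curve fitting of normalized concentration-response data.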
MCF10A rereplic: A quantitative high throughput screen for small molecules that induce DNA re-replication in MCF 10a normal breast cells; MCF 10A DNA re-replication, Hoechst nuclear intensity, 48 h; Potency, µM (top dose mostly 46.1 µM), for the others: top-dose activity, positive = re-replication, usual class: activators; 350,000 compounds, 2.9% hits; AID 624296, 2012; note: % of control where 0% means no effect; nearly all actives have a fitted effect of over 50% in size
HT1080 IDH1KD tx: qHTS for induction of synthetic lethality in tumor cells producing 2HG: qHTS for the HT-1080-IDH1KD cell line; HT-1080 IDH1 knockdown viability, ATP luminescence, 48 h; 360,000 compounds, 2% hits; Potency, µM (doses to about 46.1 µM), inactives show at the highest dose activity, negative = toxicity, usual class: cytotoxic; AID 686971, 2013;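 note: 0% = DMSO wells and -100% = cell-free medium wells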
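IDH1KD HT-1080 cells, 750/well, RPMI + 5% FBS; compound pinned after 2 h settling; 48 h, 37 °C; CellTiter-Glo luminescence; % activity normalised to DMSO and no-cell wells; curves fitted, classed by r2 and efficacy.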
KB-V1 cytotox: qHTS assay for MDR1-selective chemotherapeutics: Primary screen using the drug-selected MDR subline cells KB-V1; KB-V1 MDR cells viability, CellTiter-Glo, 72 h; Potency, µM (top dose mostly 46.1 µM), most hits filed as cytotoxic; 400,000 compounds, 3.4% hits; AID 1347076, 2019; note: % is set by controls: 0 for no effect and ±100 for the full control effect; nearly all actives have a fitted effect of over 60% in size
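Cytotoxicity via CellTiter-Glo luminescence after 72 h compound exposure at 37 degrees C. Cells: drug-selected KB-V1 line, DMEM phenol-red free plus 10% FBS. Compounds tested at multiple concentrations; normalized data fitted to concentration-effect curves.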
HT1080-NT tox: qHTS for induction of synthetic lethality in tumor cells producing 2HG: qHTS for the HT-1080-NT fibrosarcoma cell line | HT-1080-NT fibrosarcoma viability, CellTiter-Glo ATP luminescence, 48 h | 360,000 compounds, 1.6% hits | Potency, µM (series often up to 46.1 µM), inactives show at the top dose activity, negative = less viability, hits mostly cytotoxic;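 note: NT is the 2HG producing partner of a matched IDH1 knockdown line; 0% = DMSO-treated cells and -100% = media-only wells without cells; nearly all actives have a fitted effect of over 55% in size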
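Compounds were tested in concentration-response format on HT-1080-NT cells for 48 hours at 37 degrees C. Cell viability came from CellTiter-Glo luminescence; curves were classified by r2, response magnitude and activity.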
SW480 rerep: A quantitative high throughput screen for small molecules that induce DNA re-replication in SW480 colon adenocarcinoma cells; SW480 DNA re-replication, Hoechst DNA content imaging, 48 h; Potency, µM (highest dose often 46.1 µM), without a hit: at the highest dose re-replication activation, actives largely listed as activators; 340,000 compounds, 1.8% hits; note: % of control where 0% means no effect; nearly all actives have a fitted effect of over 55% in size
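SW480 cells exposed to compounds for 48 hr at 37 C, 5% CO2, then Hoechst-stained 40 min. Nuclear DNA content imaged by fluorescence scanning (405 nm excitation, 500-530 nm emission); re-replication scored as increased high-intensity nuclei.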
An asterisk follows results filed as active; i = inactive; ? = inconclusive; . = not tested or not shown; [ ] = remark or other dose. Compounds with a hit are over-represented: about 7.9% of the library has one in this group of screens. Calls come from the whole dose curve; as a rule, active = well fitted curve in the direction sought with a large enough effect; inconclusive = small, poorly fitted or top-dose-only effect, or another doubt; inactive = no such curve, though single readings can be large; an effect the other way counts as inactive or inconclusive. Potency is the fitted concentration of half-maximal effect.

SMILES	KB-3-1 cytotox	MCF10A rereplic	HT1080 IDH1KD tx	KB-V1 cytotox	HT1080-NT tox	SW480 rerep
COCCN(CC(=O)Nc1cccc(C)c1C)C(=O)Cc1ccsc1	i	17.7%	0.0%	i	5.7%	-0.7%
COC1=CC(=O)c2c(ccc3ncnc(N)c23)C1=O	2.06µM*	15.8%	2.91µM*	1.84µM*	4.11µM*	?
O=C(Nc1nc2ccccc2s1)c1cc2c(s1)-c1ccccc1OC2	i	?	11.1%	i	4.6%	6.51µM*
O=C(COC(=O)c1ccccc1C(=O)c1ccc(Cl)c([N+](=O)[O-])c1)NC1CC1	8.2µM*	3.26µM*	4.61µM*	i	6.51µM*	?
CN(C)c1ccc(CNCCC(Cc2ccccc2)c2ccco2)cc1 (stereo not given)	?	?	23.1µM*	?	18.4µM*	?
Cc1ccc(-n2c(C)cc(C(=O)COC(=O)c3c(C)noc3C)c2C)cc1	18.4µM*	17.9%	-20.5%	6.51µM*	-23.9%	15.7%
Cc1c2ccccc2nc2ccccc12	i	-2.3%	-0.6%	i	2.8%	-4.9%
CCSC(=S)c1c(C)[nH]n(-c2ccccc2)c1=O	?	-1.2%	?	i	?	-10.4%
CCCCCN(C(=O)CCC(=O)OCc1ccccc1F)c1c(N)n(CCCC)c(=O)[nH]c1=O	?	3.4%	1.2%	i	-1.0%	-0.5%
Cc1ccc([C@@H]2[C@@H]3C(=O)N(c4ccccc4)C(=O)[C@@H]3[C@]3(Cc4ccccc4)C(=O)N(CC4CC4)CC(=O)N23)o1	i	1.9%	10.2%	i	5.8%	-3.4%
CN1c2ccccc2C(C)(C)[C@]12C=Cc1cc(O)ccc1O2	?	?	18.4µM*	i	?	?
N#CC1=C(N)Oc2cc(N)ccc2C1c1cccc(Br)c1 (stereo not given)	8.2µM*	1.64µM*	?	?	?	?
CCOC(=O)N1CCN(c2ccc([N+](=O)[O-])cc2F)CC1C (stereo not given)	i	20.4%	-6.3%	23.1µM*	-0.1%	-2.2%
Cc1cccc(NC(=S)NCC(C)CSc2ccc(Cl)cc2)c1 (stereo not given)	?	18.4µM*	?	?	?	?
O=[N+]([O-])c1csc2ccccc12	i	?	0.4%	i	3.5%	0.4%
O=C(CSC1=N/C(=C/c2ccc(Cl)c(Cl)c2)C(=O)N1c1ccccc1F)NC1CC1	i	14.6µM*	-8.0%	14.6µM*	0.0%	?
CCOc1ccc2nc(NC(=O)CN3CCC(n4nnc5cc(F)ccc54)CC3)sc2c1	?	?	?	20.6µM*	?	-4.2%
CC(C)(C)c1csc(CS(=O)(=O)c2ccccn2)n1	i	6.0%	1.8%	i	2.0%	-10.2%
COC(=O)CNC(c1ccccc1)c1cc(Br)ccc1NC(=O)CNC(=O)OCc1ccccc1 (stereo not given)	i	?	20.6µM*	?	?	10.5%
Oc1ccc2ccccc2c1/C=N/Nc1nnc(-c2ncc[nH]2)c2ccccc12	?	?	5.17µM*	?	5.8µM*	0.651µM*
CC[N+](C)(C)c1ccc(/C=C/c2ccncc2)cc1	2.31µM*	.	.	i	.	.
COc1ccccc1-n1c(-c2ccccc2)c[n+]2c1CCc1ccccc1-2	3.26µM*	15.8%	13µM*	i	14.6µM*	-0.1%
CC(=O)c1c(N2CCCCC2)nc(=O)n(-c2ccccc2)c1C	i	-12.0%	-1.6%	i	2.3%	-0.9%
Cc1ccccc1OCc1nnc(SCc2cc(=O)[nH]c3ccccc23)n1-c1ccccc1	?	?	-19.4%	16.4µM*	-19.7%	?
Cc1ccc(CNC(=O)C(=O)Nc2c3c(nn2-c2ccccc2)CSC3)cc1	i	.	.	i	.	.
SMILES	KB-3-1 cytotox	MCF10A rereplic	HT1080 IDH1KD tx	KB-V1 cytotox	HT1080-NT tox	SW480 rerep
N#Cc1c(N)c(C(=O)c2ccc(Cl)cc2)n2c1CCC2	i	-20.9%	-7.8%	i	-2.3%	3.3%
COc1ccc(CCn2c(=N)c(C(=O)NC3CCCC3)cc3c(=O)n4ccccc4nc32)cc1OC	?	16.4µM*	1.7%	i	9.0%	?
COc1ccc(-c2nnc(SCC(=O)NC3CCCCC3)o2)cc1	i	-20.4%	-11.8%	i	-6.2%	-3.9%
C=CCn1c(=S)[nH]c2scc(-c3ccc(C)o3)c2c1=O	i	16.4µM*	16.4µM*	i	13µM*	?
CCOC(=O)C1=C(N)N2C(=O)C(C)SC2=C(C(=O)OC)C1c1ccccc1OC (stereo not given)	i	0.8%	-3.2%	i	10.2%	-3.2%
O=C(CCN1C(=O)c2ccccc2S1(=O)=O)Nc1ccc(Cl)cc1	i	-0.1%	-7.0%	i	-8.0%	7.0%
COc1ccc(NC(=O)c2cccc(S(=O)(=O)N3CCOCC3)c2)cc1	i	10.9%	-7.7%	?	-6.7%	-18.9%
Cc1ccc(Cl)c(NC(=O)CSc2cccc[n+]2[O-])c1Cl	i	0.4%	5.4%	i	7.8%	-6.2%
O=C(Nc1nc(-c2ccc3ccccc3c2)cs1)C1CCN(S(=O)(=O)c2cccs2)CC1	4.61µM*	-43.4%	-19.7%	2.59µM*	-7.0%	-137.3%
CCc1ccccc1N(C(=O)c1cccs1)C1C=CS(=O)(=O)C1 (stereo not given)	i	2.59µM*	-4.1%	i	9.8%	?
COc1ccc(-n2ncc3c(N4CCN(Cc5ccccc5)CC4)ncnc32)cc1	?	20.6µM*	?	13µM*	14.6µM*	?
CCCCCC(=O)N1CCN(S(=O)(=O)c2ccc3c(c2)OCCO3)CC1	i	12.4%	-19.4%	?	-0.7%	-1.9%
COc1ccc(CCNC(=O)c2cc(-c3ccccc3OC)on2)cc1OC	i	3.7%	1.3%	?	6.8%	1.6%
CN(Cc1ccccc1)C(=O)COC(=O)CN1C(=O)c2ccccc2C1=O	i	13.8%	2.8%	i	-1.9%	-9.3%
CCOc1ccc(NC(=O)/C(C#N)=C/c2cn(CC(=O)O)c3ccccc23)cc1	i	?	0.5%	i	4.8%	-3.3%
O=C(c1ccc(COc2ccc3c(c2)CCC3)o1)N1CCN(c2ccccc2)CC1	i	7.7%	-2.3%[9.24 µM]	?	?	-3.6%
COc1ccc(C(C(=O)NC(C)(C)C)n2c(-c3ccc(=O)[nH]c3)nc3ccccc32)cc1 (stereo not given)	?	.	8.2µM*	i	13µM*	.
CC(=O)c1cc(C#N)c(SCc2ccccc2C#N)nc1C	16.4µM*	?	?	10.3µM*	?	?

High-throughput results from PubChem BioAssay.
